Shown are actives, neighbours in structure and some others; about 10% of the full set was active somewhere.
Pf growth 96h = P. falciparum growth inhibition at 96 hours. P. falciparum luciferase reporter growth, 96 h. AID 504834. Potency, µM (series often up to 28.7 µM), hits mostly inhibitors. hit rate 6.9% among 320,000; active means well fitted inhibition curve with a large enough effect; inconclusive means small, poorly fitted or top-dose-only effect, or another doubt; inactive means no such curve, though single readings can be large or run the other way
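96 h incubation, 37 C, 5% CO2, of luciferase-reporter P. falciparum-infected RBCs (2% hematocrit, 0.05% parasitemia final) with test compounds; endpoint luminescence.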
Pf growth 48h = inhibits P. falciparum growth in the first generation, 48 h; Potency, µM (titrated, usually from 28.7 µM), actives largely listed as inhibitors; hit rate 5.9% among 310,000; P. falciparum luciferase growth in erythrocytes, 48 h; AID 504832; active means well fitted inhibition curve with a large enough effect; inconclusive means small, poorly fitted or top-dose-only effect, or another doubt; inactive means no such curve, though single readings can be large or run the other way
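Parasite viability was followed by luminescence of a genomically integrated firefly luciferase. Cultures held 0.1% parasitemia at 2% hematocrit (final), incubated under 5% CO2 at 37 C.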
SARS PLpro yeast = SARS-CoV PLP inhibition in yeast; S. cerevisiae expressing SARS-CoV PLpro, growth rescue; Potency, µM (series often up to 32.9 µM), hits mostly activators; hit rate 0.19% among 330,000; further: nearly all actives have a fitted effect of over 55% in size
NS1 inh = blocks influenza NS1 protein function | hit rate 0.4% among 270,000 | Potency, µM (doses to about 46.1 µM); further: actives are rising curves; nearly all actives have a fitted effect of over 50% in size
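Read-out: OD600 growth recovery of NS1-expressing budding yeast. Cells grown overnight at 30C in -URA glucose medium, washed, resuspended and diluted 1:100 in 2% galactose assay medium, pH 6.0. Same strain lacking NS1 served as positive control.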
Numbers stand for hits; i = inactive; ? = inconclusive; nt = no result shown; ! = not confirmed by another sample; [ ] = dose if it differs, or a comment. Unless noted, the call rests on the fitted dose curve.

SMILES | Pf growth 96h | Pf growth 48h | SARS PLpro yeast | NS1 inh
Cc1ccc2cc(CCNC(=O)c3ccc(C)c([N+](=O)[O-])c3)c(=O)[nH]c2c1 | 4.7µM | ? | i | i
OC(COCc1ccc2c(c1)OCO2)CN1CCCCC1 (stereo unspecified) | 12µM | i | i | i
CCN(CC)C(=O)[C@H]1CC(CC(=O)NCc2ccc(OC)c(OC)c2)C(=O)N2CCc3c([nH]c4ccc(OC)cc34)[C@]12C (stereo partly specified) | nt | nt | i | nt
Cc1ccc2c(c1)C(=O)C(=O)N2Cc1ccccc1 | nt | nt | i | nt
COc1ccc(NS(=O)(=O)c2cc(NC(=O)C3CCCO3)ccc2N2CCCC2)cc1 (stereo unspecified) | i | i | i | i
CCN1CCN(C(=O)c2oc(=O)c3ccccc3c2-c2ccc(C)cc2)CC1 | 4.7µM | ? | i | i
CN1CCC(NCCC(c2ccc(F)cc2)c2ccc(Cl)cc2)CC1 (stereo unspecified) | 1.9µM | 1.7µM | i | i
O=C1c2ccccc2C(=O)c2c(Nc3ccc4c5c(cccc35)C(=O)c3ccccc3-4)cccc21 | nt | nt | nt | i
CC1COc2ccccc2N1S(=O)(=O)c1ccc(Cl)cc1 (stereo unspecified) | ? | 10µM | i | nt
COc1ccc(-n2c(CN3CCN(c4ccccn4)CC3)nc3ccc([N+](=O)[O-])cc3c2=O)c(OC)c1 | i | 12µM | i | i
COc1ccc(CC(=O)NC2CCCCCC2)c(OC)c1 | i | i | i | i
Cc1ccc2cc(CCNC(=O)C(=O)c3c[nH]c4ccccc34)c(=O)[nH]c2c1 | ? | 9.3µM | i | i
COc1ccccc1/C=C\C(=O)NCC(=O)N/N=C(\C)Cc1ccccc1 | i | i | i | i
CC(C)(C)NCC(O)c1cc(Cl)c(N)c(Cl)c1 (stereo unspecified) | 11µM! | 12µM | ? | i
Cc1ccc(C)n1CCN1CCN(C(=O)CSc2nc3ccccc3nc2N2CCOCC2)CC1 | i | 12µM | i | ?
CCC(=O)c1cn(CC(=O)Nc2ccc(C)cc2)c2ccccc12 | i | i | i | i
Cc1ccnc(NC(=O)c2ccc([N+](=O)[O-])s2)c1 | 7.4µM | ? | i | i
Cc1nn(-c2ccccc2)c(C)c1NC(=O)COC(=O)/C=C/c1ccccc1 | i | i | i | nt
N#CCCCn1c(-c2ccccc2)noc1=O | 3.7µM | i | i | i
CN(C)Cc1cc(CN(C)C)c(O)c(CCc2ccccc2)n1 | i | nt | i | i
Cc1cc(NC(=O)c2cc(-c3cccnc3)nc3c(C)c(C)ccc23)no1 | i | 2.9µM | i | i
COC(=O)c1ccc(CN2CCCC(CNC(=O)Cc3ccc(OC)cc3)C2)cc1 (stereo unspecified) | ? | i | i | i
COC(=O)c1ccccc1NC(=O)c1noc2c1CCCC2 | 9.3µM | i | i | i
CCOC(CNC(=O)c1cccn2c(=O)c3c(C)c(C)sc3nc12)OCC | 13µM | 6.6µM | i | i
CCC1CCc2sc(C(=O)NC3CCN(Cc4ccccc4)CC3)cc2C1 (stereo unspecified) | ? | ? | i | nt
SMILES | Pf growth 96h | Pf growth 48h | SARS PLpro yeast | NS1 inh
O=C(CSc1nncc2ccccc12)N1CCOCC1 | nt | i | i | i
COc1ccc(C(CNC(=O)c2cc3c(s2)CCC(C)C3)N2CCCC2)cc1 (stereo unspecified) | 4.1µM | 9.3µM | i | nt
Cc1c2cnn(-c3ccccc3)c(=O)c2c(C)n1CCCC(=O)N1CCN(c2ncccn2)CC1 | ? | ? | i | i
COc1cc(-c2nc3n(n2)C(c2ccc(F)cc2)C2=C(CCCC2=O)N3)cc(OC)c1OC (stereo unspecified) | i | 5.2µM | i | i
Cn1c(C(=O)c2ccncc2)cc2ccccc21 | ? | 13µM | i | i
O=C(O)CO.[NH2-].[NH2-].[Pt+2] | i | i | nt | nt
Cc1cc2oc(=O)cc(-c3cc4ccccc4o3)c2cc1OC(=O)N(C)C | ? | ? | i | i
Cc1cccc(N2CCN(c3cccc(C)c3)C2c2cccnc2)c1 | i | 1.9µM | i | i
Cc1cc(OC(=O)CCCNC(=O)OC(C)(C)C)c2c3c(c(=O)oc2c1)CCC3 | i | i | i | i
Cc1ccccc1C(=O)O/N=C/c1c(N2CCOCC2)n(C)c2ccccc12 | 2.3µM | 2.6µM | i | i
COc1cccc(C2C3=C(CCCC3=O)Nc3nc(-c4cc(OC)c(OC)c(OC)c4)nn32)c1 (stereo unspecified) | ? | ? | i | i
CCC1CCc2sc(C(=O)NCC(c3ccccc3OC)N3CCCC3)cc2C1 (stereo unspecified) | 9.3µM | 10µM | i | nt
Cc1nc2c(oc3ccc(Cl)cc32)c(=O)[nH]1 | i | i | i | i
O=C(O)CN1C(=O)c2ccc(Oc3cccc4c3C(=O)N(CC(=O)O)C4=O)cc2C1=O | nt | i | i | i
OC(COCc1cccs1)CN1CCCCCC1 (stereo unspecified) | i | 13µM | i | ?
Cc1cc(OC(=O)CCNC(=O)OC(C)(C)C)c2c3c(c(=O)oc2c1)CCC3 | 4.7µM | 4.7µM | i | i
Cc1cccc(NC(=O)c2cc(-c3ccc(C)s3)nc3ccccc23)n1 | i | 10µM | i | i
COc1ccc2cc(CCNC(=O)c3cccc([N+](=O)[O-])c3)c(=O)[nH]c2c1 | ? | 5.2µM | i | nt
COc1ccc(CCNC(=O)c2ccc3c(c2)OCO3)cc1 | i | i | i | i
CCc1noc(C)c1C(=O)N(CC(C)C)c1c(N)n(Cc2ccccc2)c(=O)[nH]c1=O | i | i | i | nt
CCn1c(C)c(C)c2cc(C(=O)NCCN3CCCCCC3)ccc21 | ? | i | i | i
Cc1ccc(SCC(=O)OC(C)C(=O)NCc2ccccc2)cc1C (stereo unspecified) | i | i | i | nt
Cc1cccc(OCc2nnc(-c3ccc(F)cc3)o2)c1 | i | i | i | nt
CN([C@@H](C(=O)OC(C)(C)C)c1ccccc1)S(=O)(=O)c1cccc(S(=O)(=O)N(C)[C@@H](C(=O)OC(C)(C)C)c2ccccc2)c1 | 2.1µM | ? | i | i
COc1ccc(C)cc1NC(=O)COC(=O)c1c(C)nn(-c2ccccc2)c1C | i | ? | i | nt
SMILES | Pf growth 96h | Pf growth 48h | SARS PLpro yeast | NS1 inh
Cc1ccc(S(=O)(=O)N2c3ccccc3OCC2c2ccccc2)cc1 (stereo unspecified) | ? | 2.6µM | i | i
Cc1ccccc1CN1CCCNC1=O | nt | nt | i | i
c1ccc(C2CN3CCSC3=N2)cc1 (stereo unspecified) | 1.9µM! | 2.7µM! | i | ?
O=[N+]([O-])c1cc([As](=O)(O)c2ccc(O)c([N+](=O)[O-])c2)ccc1O | 2.9µM | 4.7µM | i | i
O=C(COc1ccccc1)N1CCN(c2ccccc2)CC1 | i | i | i | i
Cc1cccc(NC(=O)c2ccc([N+](=O)[O-])s2)c1C | i | 2.6µM | i | i
COc1ccc(NC(=O)C2=CC=CN3CCS(=O)(=O)N=C23)c(OC)c1 | nt | nt | i | nt

Compound activity deposited in PubChem BioAssay by National Center for Advancing Translational Sciences (NCATS).
